# Assay results reported in PubChem BioAssay AID1851 (National Center for Advancing Translational Sciences (NCATS), 2009).
# About 5,700 (36%) of roughly 16,000 compounds were called active. Roughly 24% stayed inconclusive and do not appear here. Calls come from the whole dose curve; as a rule, active = well fitted curve in the direction sought with a large enough effect; inconclusive = small, poorly fitted or top-dose-only effect, or effect the other way; inactive = no such curve, though single readings can be large or run the other way. The list shows a part of the results.
# Biological target: Cytochrome P450 1A2 (Homo sapiens) (UniProt P05177)
# Sequence (P05177 whole entry, looked up): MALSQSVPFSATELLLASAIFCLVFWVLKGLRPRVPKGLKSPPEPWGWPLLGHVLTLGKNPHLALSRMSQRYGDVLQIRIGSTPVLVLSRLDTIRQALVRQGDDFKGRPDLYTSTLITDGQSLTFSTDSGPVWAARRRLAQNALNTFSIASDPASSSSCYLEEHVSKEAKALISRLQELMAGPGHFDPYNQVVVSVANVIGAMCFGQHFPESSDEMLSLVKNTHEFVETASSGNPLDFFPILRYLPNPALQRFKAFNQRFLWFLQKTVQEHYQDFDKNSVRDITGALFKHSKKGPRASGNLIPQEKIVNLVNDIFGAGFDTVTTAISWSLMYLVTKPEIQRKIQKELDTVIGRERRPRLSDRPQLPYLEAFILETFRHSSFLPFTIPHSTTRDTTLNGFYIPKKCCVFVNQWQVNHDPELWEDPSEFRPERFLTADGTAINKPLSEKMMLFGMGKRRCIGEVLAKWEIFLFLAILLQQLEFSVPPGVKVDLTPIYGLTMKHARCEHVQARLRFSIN
# Assay: Cytochrome panel assay with activity outcomes
# Settings: recombinant CYP, pro-luciferin dealkylation, luminescence, p450-cyp1a2; series mostly up to 57.1 µM; activity, negative = inhibition: at the top concentration
# % is set by controls: 0 for no effect and ±100 for the full control effect.
SMILES,"activity, negative = inhibition",AC50
COc1cc(-c2ccc(=O)[nH]n2)ccc1OC(F)F,,5.01 µM (active)
Nc1c(-c2cccs2)cnn1-c1nc(-c2ccc(F)cc2)cs1,,0.447 µM (active)
CC[N+](C)(CC)CCN1C(=O)c2ccccc2S1(=O)=O,-12.1% [at 11.4 µM] (inactive),
CCOC(=O)N1CCN(C(=O)c2ccc3nc(N4CCC(C)CC4)sc3c2)CC1,-26.8% (inactive),
CC(C)CO/N=C1/C[C@@H](O)[C@@H](O)[C@@H]2[C@@H]3C(=O)N([C@@H](C)c4ccccc4)C(=O)[C@H]3CC[C@@H]12,-9.02% [at 11.4 µM] (inactive),
CC(C)CN1CCC2(CC1)CCN(C(=O)c1cccn1C)CC2,9.28% (inactive),
CCc1ccc(-c2ccc(C(=O)C(F)(F)F)[nH]2)cc1,,1.12 µM (active)
CCOC(=O)N/N=C(/C)c1ccc([N+](=O)[O-])o1,,12.6 µM (active)
Cc1cccc(Sc2c([N+](=O)[O-])ncn2C)n1,,inactive
OC(CCCN1CCCCC1)(c1ccccc1)c1ccccc1,-1.9% [at 25.6 µM] (inactive),
O=C1/C(=C\c2ccc(Br)o2)SC(=Nc2ccccc2)N1c1ccccc1,,0.126 µM (active)
CC(=O)N1CCC2(CCN(Cc3nccs3)CC2)CC1,-13.5% (inactive),
CN1CCC[C@@H](CC2c3ccccc3Sc3ccccc32)C1,-4.29% [at 25.6 µM] (inactive),
O=S(=O)(O)CCCc1cccc2ccccc12,-16.7% [at 2.29 µM] (inactive),
C/C(=N/O)[C@@H]1C[C@H](CC(=O)O)C1(C)C,-2.9% [at 11.4 µM] (inactive),
OC[C@@H]1O[C@H](O)[C@@H](Cl)[C@H](O)[C@@H]1O,1.58% (inactive),
Cc1cc2nnc(SCCCCN3C(=O)c4ccccc4C3=O)n2c2ccccc12,,15.8 µM (active)
CCn1c(CNC(=O)COc2ccc(C(C)C)cc2)nnc1SCC(=O)Nc1cc(F)ccc1C,-7% (inactive),
CC(C)NC(=O)N1CCC2(CC1)CCN(C(=O)c1cnccn1)CC2,0.219% (inactive),
Cc1ccnc(N2C(=O)C3C4CC(C(Br)C4Br)C3C2=O)c1 (stereo not drawn),8.01% (inactive),
CC(C)(C)n1ncc2c(=O)n(CC(=O)NCc3ccccc3Cl)cnc21,-14.5% (inactive),

SMILES,"activity, negative = inhibition",AC50
Cc1cccc(C)c1NC(=O)CSc1nc(C)c(CC(=O)c2ccc(Br)cc2)c(C)c1C#N,-4.64% (inactive),
Cc1cc(C(=O)C(=O)NC(C)C)c(C)n1-c1ccc([N+](=O)[O-])cc1,-16.5% (inactive),
CCCCC1(C)OC(=O)C(=Cc2ccc(N(CC)CC)cc2)C(=O)O1 (stereo not drawn),,5.01 µM (active)
COc1ccc(NC(=O)CCNS(=O)(=O)c2ccc3c(c2)CCC(=O)N3)cc1,0.443% (inactive),
Cc1nn(Cc2ccc(Cl)cc2)c(C)c1NC(=O)CSc1nc2c(c(C(F)(F)F)n1)CCc1ccccc1-2,-27.6% (inactive),
Cc1noc(C)c1C(=O)N1CCC2(CCCN(c3ccccc3)C2)CC1,4.79% (inactive),
Cc1cccc(Oc2ncc(-c3ccc(Cl)cc3)cn2)c1C,,2.24 µM (active)
CO[C@H]1COC(=O)[C@H]2CCCN2C(=O)C/C=C\[C@@H](C)[C@H](OC)COC(=O)C/C=C\[C@@H]1C,1.68% [at 11.4 µM] (inactive),
CNc1cc(-c2ccccc2C(F)(F)F)ncn1,,15.8 µM (active)
COc1ccc(-c2nn(-c3ccccc3)cc2/C=N/NC(=O)c2ccc3c(c2)OCO3)cc1,-8.19% (inactive),
Cc1nc(C(=O)Nc2cccc(Cl)c2Cl)nn1-c1cc(OC(C)C)c(Cl)cc1Cl,-8.72% (inactive),
COc1ccccc1CNc1nc(-c2ccccc2CN(C)C)nc2ccccc12,,0.794 µM (active)
Clc1ccccc1NN(Cc1ccncc1)c1ccccc1Cl,,5.01 µM (active)
CCC1(O)c2ccccc2-c2ncccc21 (stereo not drawn),,14.1 µM (active)
O=C(/C=C/c1ccco1)NC(=S)Nc1ccc(N2CCOCC2)c(Cl)c1,-5.19% (inactive),
COc1ccc2c(Cl)cc(NC(=S)Nc3ccccc3)nc2c1,,0.398 µM (active)
C/C(CCc1ccc2c(c1)OCO2)=N\N=C1\NC(=O)CC(C(=O)Nc2ccccc2)S1 (stereo not drawn),,15.8 µM (active)
Nc1c(S(=O)(=O)O)cc(Nc2cccc(S(N)(=O)=O)c2)c2c1C(=O)c1ccccc1C2=O,,3.98 µM (active)
Nc1nc(Sc2ccc([N+](=O)[O-])c3nonc23)c2[nH]cnc2n1,-26.1% [at 2.29 µM] (inactive),
Nc1cc(-c2ccncc2)c[nH]c1=O,,15.8 µM (active)
CCc1c2c(nc3ccc(OC)cc13)COC2,,0.794 µM (active)

SMILES,"activity, negative = inhibition",AC50
Cc1ccc(NC(=O)C2CC(=O)n3c(nc4ccccc43)N2)cc1 (stereo not drawn),-8.21% (inactive),
Cc1c(Cl)c([N+](=O)[O-])nn1Cc1ccc(C(=O)N/N=C\c2cc(Cl)ccc2O)o1,,1.58 µM (active)
COc1ccc2[nH]cc(CCNc3ccnc(-c4ccccc4C)n3)c2c1,,0.316 µM (active)
O=c1cnc2cnc(N3CCNCC3)nc2n1Cc1ccc(F)cc1,,15.8 µM (active)
COc1ccc(OC)c(NC(=O)C(CC(=O)O)NCc2ccco2)c1 (stereo not drawn),-20.7% (inactive),
CC(=O)NC(C)C(c1cccs1)N1CCN(c2ccccc2)CC1 (stereo not drawn),5.22% (inactive),
CO[C@H]1C=CO[C@]2(C)Oc3c(C)c(O)c4c(O)c(c5c(c4c3C2=O)NC2(CCN(CC(C)C)CC2)N=5)=NC(=O)C(C)=CC=C[C@@H](C)[C@@H](O)[C@@H](C)[C@@H](O)[C@@H](C)[C@@H](OC(C)=O)[C@@H]1C,-11.4% [at 25.6 µM] (inactive),
COC(=O)c1ccccc1NC(=O)c1c(Br)cnn1C,,0.891 µM (active)
CN(Cc1ccco1)c1ccnc(-c2cccc(C#N)c2)n1,,0.398 µM (active)
COc1ccc(-n2c(=O)c(-c3cn(C)c4ccccc34)nc3cnc(OC)nc32)cc1,-22% (inactive),
CCOC(=O)c1sc(NC(=O)CSc2nc(C)cc(C)c2C#N)c(C#N)c1C,-28.8% (inactive),
COC(=O)c1nn(-c2cccc(C(F)(F)F)c2)c(=O)cc1Sc1ccccn1,,2.24 µM (active)
COc1cccc(C(=O)N(C)c2nnc(-c3ccncc3)s2)c1,,12.6 µM (active)
O=C(c1ccc(Cl)cc1)N1CCN(c2cc(=O)[nH]nc2-c2ccccc2)CC1,0.0427% (inactive),
COc1ccc(CNc2cc(-c3cccc(NS(C)(=O)=O)c3)ncn2)c(OC)c1,,15.8 µM (active)
O=C(N/N=C\c1cn(-c2ccccc2)nc1-c1ccccc1)c1ccc(Br)o1,,3.55 µM (active)
CCOC(=O)Nc1ccc2c(c1)N(C(=O)CCN1CCOCC1)c1ccccc1S2,-7.96% [at 25.6 µM] (inactive),
Nc1ncnc2c1ncn2[C@H]1O[C@@H](C(=O)O)[C@@H](O)[C@H]1O,-10.9% [at 11.4 µM] (inactive),
O=C(c1cc(C(F)(F)F)cc(C(F)(F)F)c1)N1CCC2(CC1)CN(Cc1ccccc1)C2,10.2% (inactive),
COC(=O)N1CCC2(CC1)CCN(c1ccccn1)CC2,2.64% (inactive),
CC(C)=CCC/C(C)=C/CO/N=C1/C[C@@H](O)[C@@H](O)[C@@H]2[C@@H]3C(=O)N(C[C@@H]4CCCO4)C(=O)[C@H]3CC[C@@H]12,-6.43% [at 11.4 µM] (inactive),
